This passage reports residual activity results from ChEMBL document CHEMBL2218924, “A broad activity screen in support of a chemogenomic map for kinase signalling research and drug discovery” (Biochem J, 2013).

Sequence of Proto-oncogene tyrosine-protein kinase ROS (Homo sapiens) (P08922 whole entry): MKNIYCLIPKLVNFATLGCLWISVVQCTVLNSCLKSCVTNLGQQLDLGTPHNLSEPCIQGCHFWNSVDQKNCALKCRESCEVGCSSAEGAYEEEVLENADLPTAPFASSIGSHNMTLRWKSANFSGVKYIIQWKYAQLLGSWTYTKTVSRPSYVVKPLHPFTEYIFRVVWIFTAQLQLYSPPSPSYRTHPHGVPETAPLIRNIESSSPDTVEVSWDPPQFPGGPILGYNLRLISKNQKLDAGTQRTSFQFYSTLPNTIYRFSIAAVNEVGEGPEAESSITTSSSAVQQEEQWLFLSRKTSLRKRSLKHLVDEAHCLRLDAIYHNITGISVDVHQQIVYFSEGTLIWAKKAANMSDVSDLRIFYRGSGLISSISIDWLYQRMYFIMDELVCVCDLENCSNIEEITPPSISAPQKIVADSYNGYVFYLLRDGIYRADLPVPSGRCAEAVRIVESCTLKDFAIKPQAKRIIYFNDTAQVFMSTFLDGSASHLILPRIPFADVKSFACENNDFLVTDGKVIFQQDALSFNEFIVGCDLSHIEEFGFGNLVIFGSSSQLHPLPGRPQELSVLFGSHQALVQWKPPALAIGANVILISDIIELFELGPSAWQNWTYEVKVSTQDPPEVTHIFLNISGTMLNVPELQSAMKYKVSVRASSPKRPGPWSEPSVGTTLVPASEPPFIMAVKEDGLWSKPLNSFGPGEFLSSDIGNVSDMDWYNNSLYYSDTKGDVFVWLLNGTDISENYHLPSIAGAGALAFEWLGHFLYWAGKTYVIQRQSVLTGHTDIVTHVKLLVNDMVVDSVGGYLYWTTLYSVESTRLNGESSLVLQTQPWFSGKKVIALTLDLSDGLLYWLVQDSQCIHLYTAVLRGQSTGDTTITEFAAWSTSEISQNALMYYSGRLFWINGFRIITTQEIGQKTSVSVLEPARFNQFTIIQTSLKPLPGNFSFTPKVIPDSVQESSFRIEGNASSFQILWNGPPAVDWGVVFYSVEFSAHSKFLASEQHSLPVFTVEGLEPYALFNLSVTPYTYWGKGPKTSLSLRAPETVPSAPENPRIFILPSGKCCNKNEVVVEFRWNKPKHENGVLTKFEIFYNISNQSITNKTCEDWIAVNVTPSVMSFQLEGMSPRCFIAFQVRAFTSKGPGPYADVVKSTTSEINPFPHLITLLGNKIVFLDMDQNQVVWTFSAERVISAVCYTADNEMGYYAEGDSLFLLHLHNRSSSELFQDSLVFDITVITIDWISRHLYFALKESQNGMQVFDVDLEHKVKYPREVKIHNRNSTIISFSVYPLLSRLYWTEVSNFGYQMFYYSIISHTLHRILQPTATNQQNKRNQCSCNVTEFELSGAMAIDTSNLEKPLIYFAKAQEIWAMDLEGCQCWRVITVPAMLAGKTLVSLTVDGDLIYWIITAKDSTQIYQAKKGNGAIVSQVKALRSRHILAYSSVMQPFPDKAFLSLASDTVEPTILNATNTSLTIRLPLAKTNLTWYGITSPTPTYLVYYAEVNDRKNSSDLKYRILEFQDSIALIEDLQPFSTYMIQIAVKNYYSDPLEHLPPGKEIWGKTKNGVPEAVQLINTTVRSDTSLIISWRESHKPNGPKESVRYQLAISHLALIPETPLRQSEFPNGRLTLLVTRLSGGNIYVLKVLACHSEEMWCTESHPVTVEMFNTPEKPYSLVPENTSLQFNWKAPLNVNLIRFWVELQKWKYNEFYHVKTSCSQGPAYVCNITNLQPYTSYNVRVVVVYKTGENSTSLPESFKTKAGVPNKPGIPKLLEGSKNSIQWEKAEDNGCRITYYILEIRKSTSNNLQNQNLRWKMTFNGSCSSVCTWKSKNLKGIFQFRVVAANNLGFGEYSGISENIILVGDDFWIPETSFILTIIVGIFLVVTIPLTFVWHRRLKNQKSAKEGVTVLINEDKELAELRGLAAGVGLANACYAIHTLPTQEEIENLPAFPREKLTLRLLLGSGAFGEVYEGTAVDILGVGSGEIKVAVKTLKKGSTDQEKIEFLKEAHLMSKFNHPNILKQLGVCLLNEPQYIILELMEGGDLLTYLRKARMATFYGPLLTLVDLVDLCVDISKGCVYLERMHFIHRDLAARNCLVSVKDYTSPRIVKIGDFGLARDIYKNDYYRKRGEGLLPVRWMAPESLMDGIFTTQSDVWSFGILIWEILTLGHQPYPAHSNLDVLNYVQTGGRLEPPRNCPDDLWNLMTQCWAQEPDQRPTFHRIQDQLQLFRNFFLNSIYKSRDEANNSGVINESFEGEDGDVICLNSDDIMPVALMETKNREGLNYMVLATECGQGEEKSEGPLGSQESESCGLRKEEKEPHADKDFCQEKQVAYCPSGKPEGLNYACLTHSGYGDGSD
Sequence of Macrophage-stimulating protein receptor (Homo sapiens) (Q04912 25-304 limits assumed): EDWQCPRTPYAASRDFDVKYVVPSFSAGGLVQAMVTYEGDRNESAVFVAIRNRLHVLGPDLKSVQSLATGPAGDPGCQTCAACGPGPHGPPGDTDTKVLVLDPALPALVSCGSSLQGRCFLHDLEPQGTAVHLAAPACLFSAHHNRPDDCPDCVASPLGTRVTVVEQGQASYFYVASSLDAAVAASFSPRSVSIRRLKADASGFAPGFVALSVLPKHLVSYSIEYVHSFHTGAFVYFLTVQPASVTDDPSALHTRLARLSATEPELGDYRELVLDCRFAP
Sequence of Macrophage-stimulating protein receptor (Homo sapiens) (Q04912 310-1400 limits assumed): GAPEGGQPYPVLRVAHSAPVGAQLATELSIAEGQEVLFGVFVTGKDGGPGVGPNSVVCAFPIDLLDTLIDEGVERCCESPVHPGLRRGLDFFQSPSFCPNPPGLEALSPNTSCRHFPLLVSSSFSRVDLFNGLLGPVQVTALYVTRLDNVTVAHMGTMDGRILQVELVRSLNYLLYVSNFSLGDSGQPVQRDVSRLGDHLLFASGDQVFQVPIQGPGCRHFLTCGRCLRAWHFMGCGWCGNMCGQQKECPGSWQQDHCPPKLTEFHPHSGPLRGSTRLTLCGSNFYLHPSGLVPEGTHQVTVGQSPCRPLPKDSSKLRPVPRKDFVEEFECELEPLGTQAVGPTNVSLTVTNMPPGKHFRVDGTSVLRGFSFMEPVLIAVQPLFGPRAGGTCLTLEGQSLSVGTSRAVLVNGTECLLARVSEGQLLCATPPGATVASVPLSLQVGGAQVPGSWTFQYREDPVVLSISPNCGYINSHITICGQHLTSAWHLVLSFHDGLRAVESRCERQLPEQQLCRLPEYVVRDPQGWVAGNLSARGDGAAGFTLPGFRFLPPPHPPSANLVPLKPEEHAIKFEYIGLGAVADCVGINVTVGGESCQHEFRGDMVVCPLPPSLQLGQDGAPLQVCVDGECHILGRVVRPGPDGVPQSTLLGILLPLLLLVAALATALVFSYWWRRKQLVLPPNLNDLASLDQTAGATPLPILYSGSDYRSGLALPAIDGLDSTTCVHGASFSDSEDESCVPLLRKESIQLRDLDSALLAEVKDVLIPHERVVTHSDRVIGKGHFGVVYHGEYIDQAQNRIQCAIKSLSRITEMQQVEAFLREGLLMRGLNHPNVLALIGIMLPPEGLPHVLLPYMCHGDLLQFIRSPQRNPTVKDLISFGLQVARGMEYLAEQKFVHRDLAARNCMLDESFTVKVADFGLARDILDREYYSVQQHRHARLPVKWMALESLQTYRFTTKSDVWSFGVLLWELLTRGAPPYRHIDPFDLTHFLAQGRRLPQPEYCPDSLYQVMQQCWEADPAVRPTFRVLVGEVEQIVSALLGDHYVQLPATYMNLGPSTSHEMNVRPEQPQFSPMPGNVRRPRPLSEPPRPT

One experiment addresses Macrophage-stimulating protein receptor (Homo sapiens) (UniProt Q04912). Conditions: at 10 µM.
`O=C(c1ccccc1)c1ccc(N2CCOCC2)cc1O`: the residual activity came out at 99%.
On to `N#C/C(=C1/Nc2ccccc2S1)c1ccnc(NCCc2cccnc2)n1`, for which the residual activity stood at 46%.
Consider `COc1ccc(COc2ccc(Cc3cnc(N)nc3N)cc2OC)cc1`, for which the residual activity is 62%.
For `CN(C)S(=O)(=O)c1ccc2c(c1)/C(=C/c1cc3c([nH]1)CCCC3)C(=O)N2`, the residual activity amounted to 83%.
Regarding `COc1ccc(-c2cnc3c(-c4ccsc4)cnn3c2)cc1`, the residual activity is 87%.
Consider `COc1cc2c(cc1OC)-c1n[nH]c(Nc3cccc(F)c3)c1C2`, for which the residual activity was 68%.
`O=C(O)/C=C/c1cc(Br)c(Br)c(Br)c1Br`: the residual activity was found to be 43%.
As to `O=C1NC(=O)C(c2cn(CCCO)c3ncccc23)=C1c1cnccn1`, the residual activity worked out at 58%.
Still for that read-out and setting: under `CCN(CC)CCNC(=O)c1c(C)[nH]c(/C=C2\C(=O)Nc3ccc(Cl)cc32)c1C` stands 40%; under `O=C1Cc2c([nH]c3ccc(Br)cc23)-c2ccccc2N1`, 77%; under `O=C1NC(=O)C(c2c[nH]c3ccccc23)=C1c1c[nH]c2ccccc12`, 70%.
`N#Cc1c(NC(=O)c2cccc3ccccc23)sc2c1CCCC2`: the residual activity was found to be 65%.
In the case of `COc1ccc2c(c1)c(C1=C(c3c[nH]c4ccccc34)C(=O)NC1=O)cn2CCCN(C)C`, the residual activity was found to be 56%.
`O=c1c(-c2ccc(F)cc2)c(-c2ccncc2)[nH]n1-c1ccc(Cl)cc1`: the residual activity came to 80%.
Take `CC(C)N(CCC(=O)c1ccc2ccccc2c1)Cc1ccccc1`: the residual activity amounted to 67%.
As for `NC(=O)c1ccc(-c2nc(-c3ccc4c(c3)OCCO4)c(-c3ccccn3)[nH]2)cc1`, the residual activity was 86%.
With `O=c1cc(N2CCNCC2)oc2c(-c3ccccc3)cccc12`, the residual activity was found to be 58%.
Consider `CCCCc1c(-c2ccc(OC)cc2)[nH]c2nccnc12`, for which the residual activity was determined as 103%.
For `COc1cc2nccc(Oc3ccc(NC(=O)Nc4cc(C)on4)c(Cl)c3)c2cc1OC`, the residual activity came to 3%.
On to `O=C1Cc2c([nH]c3ccc([N+](=O)[O-])cc23)-c2ccccc2N1`, for which the residual activity stood at 108%.

A further experiment addresses Proto-oncogene tyrosine-protein kinase ROS (Homo sapiens) (UniProt P08922). Conditions: at 1 µM.
For `O=C(c1ccccc1)c1ccc(N2CCOCC2)cc1O`, the residual activity is 96%.
As for `COc1ccc(COc2ccc(Cc3cnc(N)nc3N)cc2OC)cc1`, the residual activity came out at 81%.
For the compound `O=C(O)/C=C/c1cc(Br)c(Br)c(Br)c1Br`, the residual activity is 108%.
For the compound `N#Cc1c(NC(=O)c2cccc3ccccc23)sc2c1CCCC2`, the residual activity was 93%.
For `O=c1cc(N2CCNCC2)oc2c(-c3ccccc3)cccc12`, the residual activity amounted to 97%.
The same measure, in the same setting: under `COc1cc2nccc(Oc3ccc(NC(=O)Nc4cc(C)on4)c(Cl)c3)c2cc1OC` stands 24%.
